The values that follow come from article PMC7862700, “An all-to-all approach to the identification of sequence-specific readers for epigenetic DNA modifications on cytosine”.

What all share (assay): DAPPL (digital affinity profiling via proximity ligation, sequencing); 10 mM Tris-HCl pH 7.5, 50 mM NaCl, 1 mM DTT, 4% glycerol, room temperature, 30 min; GST-TFs on glutathione beads, 16-mer random dsDNA library, 0.1% formaldehyde crosslink after washing; high values mean tight binding
Common to all, as to settings: protein: recombinant; tags: N-terminal GST; dsDNA, one strand shown

For one test, the target named is T1, ELK1 (Homo sapiens, UniProt P19419 1-428).
T1 sequence: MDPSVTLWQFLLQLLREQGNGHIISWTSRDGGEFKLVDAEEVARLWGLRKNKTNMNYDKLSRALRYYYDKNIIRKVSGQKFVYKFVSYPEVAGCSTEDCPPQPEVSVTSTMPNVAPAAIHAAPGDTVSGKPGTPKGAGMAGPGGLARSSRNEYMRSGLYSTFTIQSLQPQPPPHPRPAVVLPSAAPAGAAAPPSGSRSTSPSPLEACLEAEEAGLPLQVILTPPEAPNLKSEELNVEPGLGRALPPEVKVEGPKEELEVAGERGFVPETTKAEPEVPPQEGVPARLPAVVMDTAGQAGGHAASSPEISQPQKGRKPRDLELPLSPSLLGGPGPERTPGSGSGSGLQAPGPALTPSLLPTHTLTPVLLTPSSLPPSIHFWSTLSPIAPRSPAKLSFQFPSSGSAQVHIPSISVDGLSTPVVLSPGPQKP
In a few lines: (§1)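 GST fusions of human transcription factors were expressed in yeast and captured with glutathione beads. Once given DNA barcodes and pooled alongside a tag-only sample, they were incubated for 30 min at room temperature with 200 nmole of a random double-stranded 16-mer DNA library in Tris/NaCl/DTT/glycerol buffer, then washed, crosslinked (0.1% formaldehyde), proximity-ligated, PCR-amplified and sequenced on an Illumina NextSeq500. The binding signal of each hexamer is its read frequency for a factor divided by its frequency for the tag-only sample.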

Another test deals with T2, GABPA (Homo sapiens, UniProt Q06546 1-454).
T2 sequence: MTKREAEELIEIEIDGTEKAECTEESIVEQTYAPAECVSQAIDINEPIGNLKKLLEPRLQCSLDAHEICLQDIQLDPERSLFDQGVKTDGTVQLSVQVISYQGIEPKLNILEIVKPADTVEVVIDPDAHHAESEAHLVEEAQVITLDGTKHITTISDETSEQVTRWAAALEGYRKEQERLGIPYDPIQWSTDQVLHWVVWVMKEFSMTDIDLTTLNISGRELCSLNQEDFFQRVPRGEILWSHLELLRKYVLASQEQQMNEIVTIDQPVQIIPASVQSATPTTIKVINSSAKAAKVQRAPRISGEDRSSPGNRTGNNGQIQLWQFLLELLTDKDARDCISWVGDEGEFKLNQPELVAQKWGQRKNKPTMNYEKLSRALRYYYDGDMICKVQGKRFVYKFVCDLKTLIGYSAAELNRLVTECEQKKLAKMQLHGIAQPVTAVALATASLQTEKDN
In a few lines: as §1

The target of a further test is T3, ERG (Homo sapiens, UniProt P11308 1-479).
T3 sequence: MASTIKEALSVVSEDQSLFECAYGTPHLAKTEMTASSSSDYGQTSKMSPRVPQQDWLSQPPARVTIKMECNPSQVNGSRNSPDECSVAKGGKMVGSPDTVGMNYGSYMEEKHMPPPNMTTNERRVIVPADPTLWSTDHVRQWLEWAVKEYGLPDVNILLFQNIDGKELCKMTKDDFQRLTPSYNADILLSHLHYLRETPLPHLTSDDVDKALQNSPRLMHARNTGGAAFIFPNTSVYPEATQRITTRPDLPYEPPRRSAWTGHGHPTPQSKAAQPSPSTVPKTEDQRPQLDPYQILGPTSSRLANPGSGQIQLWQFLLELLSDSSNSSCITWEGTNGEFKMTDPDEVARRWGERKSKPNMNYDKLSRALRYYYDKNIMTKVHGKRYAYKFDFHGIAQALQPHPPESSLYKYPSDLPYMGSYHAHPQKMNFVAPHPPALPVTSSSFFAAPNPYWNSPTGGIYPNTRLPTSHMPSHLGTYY
The gist of the method:
as §1

The target in another test is ELF1 (Homo sapiens, UniProt P32519 1-619). In a few lines:
as §1

The next test concerns the target T4, EHF (Homo sapiens, UniProt Q9NZC4 1-300).
T4 sequence: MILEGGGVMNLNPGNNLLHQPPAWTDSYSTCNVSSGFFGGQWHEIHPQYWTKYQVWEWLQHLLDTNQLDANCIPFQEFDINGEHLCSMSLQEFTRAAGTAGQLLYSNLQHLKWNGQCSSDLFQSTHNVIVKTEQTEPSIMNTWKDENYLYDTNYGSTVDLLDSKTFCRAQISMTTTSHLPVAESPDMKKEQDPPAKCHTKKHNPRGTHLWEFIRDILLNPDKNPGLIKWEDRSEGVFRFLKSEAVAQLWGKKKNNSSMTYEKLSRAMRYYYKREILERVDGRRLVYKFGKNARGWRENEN
In a few lines:
as §1

A further test concerns the target SPIB (Homo sapiens, UniProt Q01892 1-262). In a few lines: as §1
The target in the next test is T5, FEV (Homo sapiens, UniProt Q99581 1-238).
T5 sequence: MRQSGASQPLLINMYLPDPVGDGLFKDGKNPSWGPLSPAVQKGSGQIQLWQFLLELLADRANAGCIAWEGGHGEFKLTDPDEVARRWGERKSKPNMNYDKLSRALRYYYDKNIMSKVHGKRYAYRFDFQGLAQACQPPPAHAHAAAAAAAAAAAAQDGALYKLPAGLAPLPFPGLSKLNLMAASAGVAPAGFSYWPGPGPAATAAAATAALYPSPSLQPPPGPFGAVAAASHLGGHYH
In a few lines:
as §1

In the next test the target is ETV5 (Homo sapiens, UniProt P41161 1-510). The gist of the method: as §1
Sequence of ETV5 (P41161 whole entry): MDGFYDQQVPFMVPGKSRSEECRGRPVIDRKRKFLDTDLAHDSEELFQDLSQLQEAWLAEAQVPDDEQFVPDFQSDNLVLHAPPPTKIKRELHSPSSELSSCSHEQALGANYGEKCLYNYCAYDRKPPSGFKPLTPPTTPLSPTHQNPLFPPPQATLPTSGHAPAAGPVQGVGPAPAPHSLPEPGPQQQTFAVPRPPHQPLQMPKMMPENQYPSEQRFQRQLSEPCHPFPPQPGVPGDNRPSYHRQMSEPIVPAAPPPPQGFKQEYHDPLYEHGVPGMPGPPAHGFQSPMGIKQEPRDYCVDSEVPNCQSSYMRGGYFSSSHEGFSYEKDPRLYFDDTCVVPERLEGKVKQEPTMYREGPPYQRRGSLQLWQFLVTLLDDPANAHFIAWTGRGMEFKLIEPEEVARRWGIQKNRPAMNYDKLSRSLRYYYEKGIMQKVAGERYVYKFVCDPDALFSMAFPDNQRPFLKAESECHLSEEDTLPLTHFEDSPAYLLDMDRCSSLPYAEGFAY
A further test addresses ELF4 (Homo sapiens, UniProt Q99607 1-663). The gist of the method: as §1
The target in another test is T6, ELK4 (Homo sapiens, UniProt P28324-2 1-405).
T6 sequence: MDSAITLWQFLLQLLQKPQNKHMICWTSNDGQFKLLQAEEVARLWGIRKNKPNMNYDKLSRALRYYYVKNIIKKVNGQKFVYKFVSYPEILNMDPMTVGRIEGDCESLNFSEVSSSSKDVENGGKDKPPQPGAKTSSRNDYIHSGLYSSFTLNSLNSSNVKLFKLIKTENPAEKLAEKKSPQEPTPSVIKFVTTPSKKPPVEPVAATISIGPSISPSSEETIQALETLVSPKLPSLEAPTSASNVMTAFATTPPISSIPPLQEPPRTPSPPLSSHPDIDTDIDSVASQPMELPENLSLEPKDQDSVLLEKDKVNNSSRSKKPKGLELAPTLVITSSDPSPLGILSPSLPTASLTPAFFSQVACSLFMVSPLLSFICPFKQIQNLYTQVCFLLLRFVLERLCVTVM
In a few lines:
as §1

Another test has as its target T7, ETV2 (Homo sapiens, UniProt O00321 1-342).
T7 sequence: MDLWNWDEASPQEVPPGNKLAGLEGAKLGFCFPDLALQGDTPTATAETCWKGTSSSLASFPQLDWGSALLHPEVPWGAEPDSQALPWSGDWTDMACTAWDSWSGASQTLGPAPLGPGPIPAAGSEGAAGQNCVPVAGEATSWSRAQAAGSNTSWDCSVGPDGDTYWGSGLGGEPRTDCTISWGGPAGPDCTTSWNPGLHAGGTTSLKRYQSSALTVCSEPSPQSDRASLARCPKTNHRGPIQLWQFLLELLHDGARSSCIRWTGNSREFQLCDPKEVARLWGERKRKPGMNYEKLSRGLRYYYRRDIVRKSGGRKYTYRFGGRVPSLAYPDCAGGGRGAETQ
In a few lines: as §1

For the next test, the target named is T8, ELF3 (Homo sapiens, UniProt P78545 1-371).
T8 sequence: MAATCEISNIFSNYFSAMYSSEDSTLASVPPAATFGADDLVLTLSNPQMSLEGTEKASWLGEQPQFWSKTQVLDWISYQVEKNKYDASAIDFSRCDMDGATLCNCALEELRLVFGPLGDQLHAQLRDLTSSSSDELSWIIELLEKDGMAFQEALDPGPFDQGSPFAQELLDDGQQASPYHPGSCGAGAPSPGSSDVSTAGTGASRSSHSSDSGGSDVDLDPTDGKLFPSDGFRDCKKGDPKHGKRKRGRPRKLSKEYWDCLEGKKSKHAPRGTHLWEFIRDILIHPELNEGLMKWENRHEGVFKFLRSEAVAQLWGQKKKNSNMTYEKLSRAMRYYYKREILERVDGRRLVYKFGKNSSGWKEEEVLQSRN
In a few lines: as §1

Another test addresses T9, ERF (Homo sapiens, UniProt P50548 1-548).
T9 sequence: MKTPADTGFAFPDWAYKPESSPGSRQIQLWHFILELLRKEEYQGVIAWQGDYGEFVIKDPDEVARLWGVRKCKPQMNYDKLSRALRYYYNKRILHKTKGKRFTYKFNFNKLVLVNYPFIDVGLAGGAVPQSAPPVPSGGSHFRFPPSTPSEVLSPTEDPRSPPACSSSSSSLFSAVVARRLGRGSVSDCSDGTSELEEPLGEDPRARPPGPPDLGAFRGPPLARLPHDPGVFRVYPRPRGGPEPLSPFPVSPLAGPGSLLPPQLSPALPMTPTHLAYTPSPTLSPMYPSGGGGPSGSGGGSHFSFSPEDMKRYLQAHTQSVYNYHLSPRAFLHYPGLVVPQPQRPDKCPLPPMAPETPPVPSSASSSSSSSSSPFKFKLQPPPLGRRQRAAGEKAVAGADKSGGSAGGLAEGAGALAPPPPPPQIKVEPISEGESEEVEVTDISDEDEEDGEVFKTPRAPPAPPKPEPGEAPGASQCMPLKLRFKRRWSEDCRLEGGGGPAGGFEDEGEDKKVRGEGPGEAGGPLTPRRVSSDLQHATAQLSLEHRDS
In a few lines: as §1

A further test addresses T10, ETV3L (Homo sapiens, UniProt Q6ZN32 1-361).
T10 sequence: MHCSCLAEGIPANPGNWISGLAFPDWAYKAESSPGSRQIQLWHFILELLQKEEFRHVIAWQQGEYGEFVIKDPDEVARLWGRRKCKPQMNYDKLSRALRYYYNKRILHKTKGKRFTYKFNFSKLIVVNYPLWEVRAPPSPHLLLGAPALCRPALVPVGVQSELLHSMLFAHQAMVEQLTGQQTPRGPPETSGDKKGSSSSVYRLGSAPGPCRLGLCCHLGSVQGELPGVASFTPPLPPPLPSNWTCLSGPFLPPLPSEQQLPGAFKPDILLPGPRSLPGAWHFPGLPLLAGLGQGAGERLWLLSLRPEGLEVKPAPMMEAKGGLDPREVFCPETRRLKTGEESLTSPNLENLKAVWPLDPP
The gist of the method: as §1

For the next test, the target named is T11, ETS2 (Homo sapiens, UniProt P15036 1-469).
T11 sequence: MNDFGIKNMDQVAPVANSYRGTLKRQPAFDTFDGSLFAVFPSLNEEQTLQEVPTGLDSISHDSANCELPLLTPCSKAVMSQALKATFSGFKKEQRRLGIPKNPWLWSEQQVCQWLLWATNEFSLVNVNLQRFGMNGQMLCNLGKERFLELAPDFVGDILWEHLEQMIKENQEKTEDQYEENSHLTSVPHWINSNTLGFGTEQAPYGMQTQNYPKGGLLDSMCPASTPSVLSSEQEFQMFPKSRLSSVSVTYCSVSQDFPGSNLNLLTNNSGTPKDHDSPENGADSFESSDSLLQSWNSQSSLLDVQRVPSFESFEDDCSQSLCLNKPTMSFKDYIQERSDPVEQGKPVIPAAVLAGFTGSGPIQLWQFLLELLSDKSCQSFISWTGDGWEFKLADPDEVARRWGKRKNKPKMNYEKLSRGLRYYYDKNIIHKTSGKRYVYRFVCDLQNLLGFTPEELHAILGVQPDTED
In a few lines: as §1

In the next test the target is T12, SPDEF (Homo sapiens, UniProt O95238 1-335).
T12 sequence: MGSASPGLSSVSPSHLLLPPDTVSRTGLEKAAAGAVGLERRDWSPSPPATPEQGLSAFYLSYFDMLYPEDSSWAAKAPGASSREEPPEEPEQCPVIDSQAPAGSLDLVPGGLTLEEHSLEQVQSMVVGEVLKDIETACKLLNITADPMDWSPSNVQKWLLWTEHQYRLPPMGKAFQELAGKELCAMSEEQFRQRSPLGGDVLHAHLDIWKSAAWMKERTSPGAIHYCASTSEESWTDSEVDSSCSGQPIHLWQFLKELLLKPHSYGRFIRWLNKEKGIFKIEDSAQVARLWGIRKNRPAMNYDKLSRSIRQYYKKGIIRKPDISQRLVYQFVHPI
The gist of the method: as §1

In another test the target is T13, ETV3 (Homo sapiens, UniProt P41162-2 1-143).
T13 sequence: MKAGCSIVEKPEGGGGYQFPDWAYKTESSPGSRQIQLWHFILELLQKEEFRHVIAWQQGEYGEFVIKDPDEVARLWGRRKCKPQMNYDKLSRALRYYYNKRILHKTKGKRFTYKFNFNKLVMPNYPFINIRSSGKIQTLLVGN
In a few lines:
as §1

Another test addresses ETV6 (Homo sapiens, UniProt P41212 1-452). The gist of the method: as §1

Sequence of ETV6 (P41212 whole entry): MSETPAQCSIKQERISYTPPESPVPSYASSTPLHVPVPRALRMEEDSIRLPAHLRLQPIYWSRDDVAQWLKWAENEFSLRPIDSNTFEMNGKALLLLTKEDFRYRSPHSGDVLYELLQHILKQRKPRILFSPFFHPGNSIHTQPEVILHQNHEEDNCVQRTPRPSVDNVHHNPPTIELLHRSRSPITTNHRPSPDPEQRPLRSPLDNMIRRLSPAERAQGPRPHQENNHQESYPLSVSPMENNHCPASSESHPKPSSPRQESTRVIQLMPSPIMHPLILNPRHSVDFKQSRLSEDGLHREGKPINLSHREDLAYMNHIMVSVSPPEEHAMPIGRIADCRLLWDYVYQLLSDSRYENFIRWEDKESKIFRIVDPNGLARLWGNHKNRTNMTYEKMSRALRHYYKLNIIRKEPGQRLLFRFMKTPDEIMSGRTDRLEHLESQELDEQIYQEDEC
Sequence of ELF1 (P32519 whole entry): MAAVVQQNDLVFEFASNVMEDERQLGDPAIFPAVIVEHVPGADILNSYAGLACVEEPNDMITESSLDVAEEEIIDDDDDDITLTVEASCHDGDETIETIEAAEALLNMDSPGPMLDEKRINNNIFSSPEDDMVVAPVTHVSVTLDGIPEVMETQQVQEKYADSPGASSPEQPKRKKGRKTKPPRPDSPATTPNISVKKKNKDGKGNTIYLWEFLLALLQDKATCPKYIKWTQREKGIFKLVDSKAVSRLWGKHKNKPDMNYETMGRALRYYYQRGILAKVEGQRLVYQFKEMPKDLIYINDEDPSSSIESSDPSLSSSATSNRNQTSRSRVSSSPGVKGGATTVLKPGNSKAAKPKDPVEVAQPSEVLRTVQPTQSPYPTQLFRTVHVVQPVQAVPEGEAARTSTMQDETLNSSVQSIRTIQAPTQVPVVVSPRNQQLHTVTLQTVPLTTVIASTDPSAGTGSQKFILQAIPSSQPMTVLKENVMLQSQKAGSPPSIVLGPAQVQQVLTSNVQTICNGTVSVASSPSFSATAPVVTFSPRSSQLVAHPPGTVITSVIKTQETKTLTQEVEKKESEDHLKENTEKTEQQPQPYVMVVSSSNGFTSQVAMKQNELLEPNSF
Sequence of ELF4 (Q99607 whole entry): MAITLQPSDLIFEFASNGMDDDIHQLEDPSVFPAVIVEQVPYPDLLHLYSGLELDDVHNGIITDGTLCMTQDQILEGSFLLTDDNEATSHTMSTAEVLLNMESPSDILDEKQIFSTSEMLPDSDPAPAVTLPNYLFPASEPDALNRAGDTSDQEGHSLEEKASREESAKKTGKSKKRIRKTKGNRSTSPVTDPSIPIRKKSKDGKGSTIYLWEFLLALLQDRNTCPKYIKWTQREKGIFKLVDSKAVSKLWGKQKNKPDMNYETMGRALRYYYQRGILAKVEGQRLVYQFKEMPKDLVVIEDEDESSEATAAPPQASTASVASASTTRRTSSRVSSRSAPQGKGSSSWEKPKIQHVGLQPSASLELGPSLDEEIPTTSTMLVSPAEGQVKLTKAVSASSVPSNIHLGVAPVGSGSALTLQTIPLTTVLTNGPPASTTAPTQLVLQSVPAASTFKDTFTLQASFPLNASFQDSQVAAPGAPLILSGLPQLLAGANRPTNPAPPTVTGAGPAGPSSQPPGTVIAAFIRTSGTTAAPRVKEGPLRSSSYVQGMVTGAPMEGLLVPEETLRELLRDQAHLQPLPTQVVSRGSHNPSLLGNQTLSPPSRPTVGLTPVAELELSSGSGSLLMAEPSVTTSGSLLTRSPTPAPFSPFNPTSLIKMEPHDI
Sequence of SPIB (Q01892 whole entry): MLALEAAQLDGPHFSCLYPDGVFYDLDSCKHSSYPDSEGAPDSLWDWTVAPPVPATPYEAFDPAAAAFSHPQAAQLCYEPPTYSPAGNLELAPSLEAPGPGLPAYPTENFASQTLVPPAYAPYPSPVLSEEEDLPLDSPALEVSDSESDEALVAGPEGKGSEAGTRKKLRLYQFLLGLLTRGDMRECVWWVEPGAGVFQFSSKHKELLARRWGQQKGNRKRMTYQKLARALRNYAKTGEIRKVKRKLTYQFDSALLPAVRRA

For the sequence AGCGCC, the binding signal in the test with ELK1 is 1.06 fold enrichment (6-mer frequency, TF over GST control); in the test with GABPA it was 1.07 fold enrichment (6-mer frequency, TF over GST control); with ERG, 1.05 fold enrichment (6-mer frequency, TF over GST control); with ELF1, 1.13 fold enrichment (6-mer frequency, TF over GST control); with EHF, 1.13 fold enrichment (6-mer frequency, TF over GST control); with SPIB, 1.1 fold enrichment (6-mer frequency, TF over GST control). Further, the binding signal in the test with FEV is 1.19 fold enrichment (6-mer frequency, TF over GST control); with ETV5 it was 1.04 fold enrichment (6-mer frequency, TF over GST control); in the test with ELF4, 1.09 fold enrichment (6-mer frequency, TF over GST control); with ELK4, 1.11 fold enrichment (6-mer frequency, TF over GST control); with ETV2, 1.09 fold enrichment (6-mer frequency, TF over GST control); with ELF3, 1.09 fold enrichment (6-mer frequency, TF over GST control). Moreover, the binding signal is 1.05 fold enrichment (6-mer frequency, TF over GST control) with ERF; 1.07 fold enrichment (6-mer frequency, TF over GST control) with ETV3L; 1.06 fold enrichment (6-mer frequency, TF over GST control) with ETS2; 1.02 fold enrichment (6-mer frequency, TF over GST control) with SPDEF; 1.14 fold enrichment (6-mer frequency, TF over GST control) in the test with ETV3; 1.16 fold enrichment (6-mer frequency, TF over GST control) with ETV6.
